# This is a sample that favours compounds with a hit; in the whole collection about 2.4% have one here.
# POLI inh: DNA polymerase iota (human) inhibition; Pol iota fluorescent replication assay, 10 min; 1% of 390,000 active; Q9UNA4; Potency, µM (series often up to 115 µM), for the others: top-dose activity, negative = inhibition, usual class: inhibitors
#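 Pol iota at 10 nM preincubated 15 min with compounds at room temperature; reaction started with fluorescent substrate, 50 nM final. Fluorescence read kinetically at 0 and 10 min; buffer-only wells as negative control.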
# Pol beta inh: inhibitors of human DNA polymerase beta. Pol beta primer extension/strand displacement, fluorescence kinetic. 1.3% of 340,000 active. P06746. AID 485314. Potency, µM (top dose mostly 114 µM), without a hit: at the top dose activity change, negative = inhibition, hits mostly inhibitors; further: on the % scale 0 is the no-effect control and ±100 the full control effect
#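 Human Pol beta at 10 nM; strand-displacement substrate 50 nM final. Compound exposure 15 min at room temperature before start, reaction 10 min at room temperature.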
# GLS inhibitor: glutaminase GLS (human) inhibition | O94925 | GLS enzymatic activity, qHTS titration | Potency, µM (top dose mostly 45.5 µM), for inactives: at the top dose activity change, negative = inhibition, actives largely listed as inhibitors | 0.21% of 410,000 active | AID 624170; further: on the % scale 0 is the no-effect control and ±100 the full control effect
#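 Coupled fluorescence readout: glutamate oxidase/HRP/Amplex Red detect glutamate formed by hKGA from L-glutamine (1 mM solution added). Buffer 45 mM KH2PO4 pH 8.2, 0.02% Tween-20; reads at t0 and 30 min RT.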
# POLK inh: DNA polymerase kappa (human) inhibition; purified Pol kappa, fluorescent DNA synthesis assay, 10 min; Potency, µM (doses to about 107 µM), for the others: at the highest dose activity, negative = inhibition, hits mostly inhibitors; 0.53% of 400,000 active; AID 588579; further: on the % scale 0 is the no-effect control and ±100 the full control effect
#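 Fluorescent qHTS in 1536-well format: enzyme (10 nM) and compound sat 15 min at room temperature before 50 nM substrate (final) was added. Signal taken at 0 and 10 min; no-enzyme buffer wells were negative controls.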
# GCN5L2 inh: GCN5L2 (KAT2A) acetyltransferase inhibition; Q92830; GCN5L2 HAT assay, ThioGlo1 CoA-SH fluorescence; Potency, µM (doses to about 58.9 µM), inactives show top-dose activity change, negative = inhibition, most hits filed as inhibitors; 0.21% of 390,000 active; further: on the % scale 0 is the no-effect control and ±100 the full control effect
#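 Titration-based screen in which CoA formation is detected via maleimide probe ThioGlo1 (50uM) turning fluorescent on thiol reaction; substrates H3(1-25) 75uM and acetyl-CoA 70uM, GCN5L2 20nM, 20 min incubation at room temperature.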
# Pol eta inh: DNA polymerase eta (human) inhibition | 1.2% of 390,000 active | recombinant Pol eta, fluorescent DNA replication assay | Potency, µM (doses to about 114 µM), for inactives: at the highest dose activity change, negative = inhibition, actives largely listed as inhibitors; further: on the % scale 0 is the no-effect control and ±100 the full control effect
# Target sequence (Q9Y253 whole entry, looked up): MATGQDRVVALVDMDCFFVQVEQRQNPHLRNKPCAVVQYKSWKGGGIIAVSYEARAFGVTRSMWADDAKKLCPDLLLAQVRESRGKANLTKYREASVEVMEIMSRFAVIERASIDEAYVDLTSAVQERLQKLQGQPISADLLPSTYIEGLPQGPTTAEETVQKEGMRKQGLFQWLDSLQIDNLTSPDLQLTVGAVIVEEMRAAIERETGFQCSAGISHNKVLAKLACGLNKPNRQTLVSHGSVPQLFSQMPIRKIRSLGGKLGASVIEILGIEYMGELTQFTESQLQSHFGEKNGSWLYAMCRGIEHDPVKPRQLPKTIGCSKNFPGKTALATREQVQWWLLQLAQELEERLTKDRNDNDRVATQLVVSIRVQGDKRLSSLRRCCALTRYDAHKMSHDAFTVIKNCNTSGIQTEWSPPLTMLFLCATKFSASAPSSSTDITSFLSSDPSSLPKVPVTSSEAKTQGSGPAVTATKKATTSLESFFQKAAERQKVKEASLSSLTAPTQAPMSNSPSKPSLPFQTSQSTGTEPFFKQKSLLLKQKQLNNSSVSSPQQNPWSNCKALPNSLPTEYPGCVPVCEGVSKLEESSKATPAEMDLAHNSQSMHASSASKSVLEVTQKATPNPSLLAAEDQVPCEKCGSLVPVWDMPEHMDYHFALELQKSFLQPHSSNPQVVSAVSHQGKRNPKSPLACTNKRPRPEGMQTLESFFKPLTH
#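 Pol eta at 10 nM preincubated with compounds 15 min at room temperature; reaction started with fluorescent substrate (50 nM final) and read kinetically at 0 and 10 min.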
# An asterisk follows results filed as active; ? = inconclusive; . = no result given; [ ] = dose if it differs, or a comment. The call rests on the fitted dose curve; in most records, active means well fitted inhibition curve with a large enough effect; inconclusive means small, poorly fitted or top-dose-only effect, or another doubt; inactive means no such curve, though single readings can be large or run the other way. Potency means the concentration at half of the fitted maximal effect.
SMILES,POLI inh,Pol beta inh,GLS inhibitor,POLK inh,GCN5L2 inh,Pol eta inh
O=C(N/N=C/c1ccccn1)c1cc(-c2ccc3ccccc3c2)n[nH]1,?,20µM*,5%,-25%,-7%,?
O=C(O)CC(NC(=O)c1ccco1)c1ccco1 (stereo not given),-10%,79µM*,-5%,-10%,1%,?
CCc1ccc(Oc2c(C(F)(F)F)oc3c(CN4CCN(CC)CC4)c(O)ccc3c2=O)cc1,-5%,-2%,15%,-25%,-9%,-6%
CCS(=O)(=O)c1ccc(O)c(NC(=O)/C=C/c2ccccc2)c1,27%,31%,1%,-9%,-1%,-5%
Cc1cccc(N/N=C/c2ccc(O)c(O)c2O)c1,?,10µM*,?,?,-9%,?
C(=C\c1ccccn1)/c1ccccc1,30%,.,.,-15%,.,.
CCOc1ccc(-n2ccnc2SCC(=O)Nc2nc3ccc(C)cc3s2)cc1,6%,25µM*,-3%,-9%[60.1 µM],-7%,89µM*
COc1cccc(/C=N/Nc2ccc([N+](=O)[O-])cc2)c1O,20%,45µM*,?,-4%,-5%,-12%
O=C(O)c1ccc(N=c2oc3cc(O)ccc3cc2C(=O)NCc2ccccc2)cc1,-32%,?,5%,-11%,-7%,?
CCN(c1cc(C)cc(C)c1)S(=O)(=O)c1nnc(NC(=O)c2cccs2)s1,25%,-28%,2%,-16%,-3%,89µM*
Cc1cccc(N2CCn3c2nc2c3c(=O)n(CCCc3ccccc3)c(=O)n2C)c1,-3%,89µM*,-10%,-29%,-6%,-10%
O=C(c1ccco1)[C@@H]1[C@@H]2C(=O)N(c3ccccc3)C(=O)[C@@H]2C2c3ccccc3C=CN21 (stereo not given in full),13µM*,36%,-5%,-13%,2%,?
COc1ccc(CN(C#N)c2nc(SC)nc(N(C)C)n2)cc1,89µM*,2%,5%,?,-5%,?
C/C(=N\Nc1ccc(C(=O)c2c(C)cc3ccccn23)cc1[N+](=O)[O-])c1ccc(O)cc1,3%,2%,3%,-11%,-11%,-1%
Cc1ccc([N+](=O)[O-])cc1S(=O)(=O)Nc1ccc(C(=O)NCC2CCCO2)cc1 (stereo not given),?,.,-4%,-11%,-12%,79µM*
CC(=O)C(=O)O,.,.,.,-6%[60.1 µM],0%,.
O=C(CSc1nc2ccsc2c(=O)n1Cc1ccccc1)NCc1ccco1,42%,6%,3%,-2%,-5%,-11%
CC(C)c1ccc(N=c2c([N+](=O)[O-])nn(-c3ccc4c(c3)OCCO4)n2O)cc1,5%,10%,11µM*,-13%[60.1 µM],-6%,0%
O=C(CCc1ccccc1)NNC(=O)c1ccc(NC(=O)c2ccccc2)cc1,?,22µM*,-8%,-19%,-13%,?
COc1cc(/C=C2\CCC/C(=C\c3ccc(O)c(OC)c3)C2=O)ccc1O,?,22%,12%,-4%,?,-25%
CC1=NN(c2ccccc2)C(=O)/C1=C/C=C/c1ccccc1,9%,36%,-2%,-3%,-7%,16µM*
Cc1csc(NC(=O)Nc2ccc(Cl)cc2)n1,?,28µM*,-2%,-35%,-4%,?
O=C(/C=C/c1ccc(Br)cc1)c1ccc(NC(=O)c2ccco2)cc1,?,7.1µM*,-5%,?,-3%,?
CCOC1=C2CN(S(=O)(=O)c3ccc(C)cc3)[C@H](c3cccc4ccccc34)C[C@H]2C(C#N)(C#N)C(C#N)(C#N)C1,.,.,-11%,.,.,.
COc1ccc(C2=Nn3c(nnc3-c3ccncc3)SC2)cc1OC,-10%,-4%,-5%,16%,-8%,-11%
SMILES,POLI inh,Pol beta inh,GLS inhibitor,POLK inh,GCN5L2 inh,Pol eta inh
Cc1ccccc1OCCC(=O)OCC(=O)N1c2ccccc2NC(=O)C1(C)C,?,.,-1%,-14%,-5%,?
O=C(C[n+]1ccccc1Cl)c1ccc(F)cc1,-4%,.,.,-5%,.,.
Oc1ccccc1C(Nc1nccs1)c1ccc2cccnc2c1O (stereo not given),28%,?,16µM*,-4%,-1%,-3%
COc1ccc(-c2nc3ccccc3o2)cc1NC(=O)COc1ccc(C)cc1,-5%,.,.,-43%,.,.
Cc1c(C(=O)O)cccc1-c1ccc(/C=C2/NC(=O)N(c3ccccc3)C2=O)o1,?,18µM*,5%,?,-4%,22µM*
COc1ccc(C2Nc3ccccc3-c3nnc(SC)nc3O2)cc1C (stereo not given),7%,32%,12%,7%,-4%,-3%
C=CCOc1c(OC)cc(/C=N/Nc2cccc(C(=O)O)c2)c(Br)c1Br,-16%,50µM*,?,?,-21%,?
COc1ccc2cc3c(N)c(C(=O)NCc4ccco4)sc3nc2c1,?,3%,-7%,?,-12%,?
CC(C)N1C(=O)S/C(=C/c2ccccc2OCc2ccc(C(=O)O)cc2)C1=O,?,1%,-2%,?,-27%,89µM*
CCOc1cc(/C=C2\COc3ccccc3C2=O)cc(Br)c1OCC(=O)N(C)C,18µM*,-25%,0%,1%,-13%,?
O=C(CN(CCc1c[nH]c2ccccc12)S(=O)(=O)c1ccccc1)N1CCCCCC1,-7%,.,.,-3%,.,.
O=C(CSc1nc2sc3c(c2c(=O)n1-c1ccccc1)CCCC3)N/N=C/c1ccccc1C(=O)O,?,?,10%,-2%,3%,50µM*
Cc1ccc(C(=O)ONc2ccc(N=O)cc2)cc1,68%,12%,30%,-5%,-17%,-5%
COc1ccc(-c2c[n+]3c4n2CCCCC4=C(c2ccccc2)C3)cc1,9%,11µM*,0%,-6%,-23%,0%
Cc1nn(CC(=O)NCCc2ccccc2Cl)c(=O)c2nn(-c3ccccc3)c(C)c12,12%,-27%,-12%,1%,?,.
COc1ccc(C2C(=O)N(C3CCCCC3)CC(=O)N2CCC2=CCCCC2)cc1 (stereo not given),-6%,-8%,-1%,-6%[60.1 µM],-1%,-2%
O=C(CCNS(=O)(=O)c1ccc2c(c1)CCN2C(=O)C1CC1)Nc1ccc(OC(F)(F)F)cc1,?,1%,-7%,-2%[60.1 µM],-8%,1%
CCOc1ccccc1/C=C/c1onc(C)c1S(=O)(=O)N1CCC(C(=O)N2CCCCC2)CC1,21%,-18%,1%,1%[60.1 µM],-3%,-14%
COc1ccc(C(=O)COC(=O)c2ccccc2O)c(OC)c1,28µM*,.,-10%,?,?,25µM*
CCOC(=O)c1c(SCC(=O)Nc2nc3ccc(C)cc3s2)nc(=O)[nH]c1C,89µM*,?,5%,-12%[60.1 µM],-1%,-10%
